# Shown are actives, neighbours in structure and some others; about 7.6% of the full set was active somewhere.
# KCNH2 WT inh: blocks the wildtype human KCNH2 potassium channel; U2OS, BacMam KCNH2, thallium flux FluxOr; active compounds read low; activity change, % at 1.84 µM; 340,000 compounds, 0.37% hits; AID 720551;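 active = maximum activity change below -70%; inconclusive = maximum activity change between -70% and -50%; inactive = maximum activity change above -50%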; note: % is set by controls: 0 for no effect and ±100 for the full control effect
# Target sequence (Q12809 whole entry, looked up): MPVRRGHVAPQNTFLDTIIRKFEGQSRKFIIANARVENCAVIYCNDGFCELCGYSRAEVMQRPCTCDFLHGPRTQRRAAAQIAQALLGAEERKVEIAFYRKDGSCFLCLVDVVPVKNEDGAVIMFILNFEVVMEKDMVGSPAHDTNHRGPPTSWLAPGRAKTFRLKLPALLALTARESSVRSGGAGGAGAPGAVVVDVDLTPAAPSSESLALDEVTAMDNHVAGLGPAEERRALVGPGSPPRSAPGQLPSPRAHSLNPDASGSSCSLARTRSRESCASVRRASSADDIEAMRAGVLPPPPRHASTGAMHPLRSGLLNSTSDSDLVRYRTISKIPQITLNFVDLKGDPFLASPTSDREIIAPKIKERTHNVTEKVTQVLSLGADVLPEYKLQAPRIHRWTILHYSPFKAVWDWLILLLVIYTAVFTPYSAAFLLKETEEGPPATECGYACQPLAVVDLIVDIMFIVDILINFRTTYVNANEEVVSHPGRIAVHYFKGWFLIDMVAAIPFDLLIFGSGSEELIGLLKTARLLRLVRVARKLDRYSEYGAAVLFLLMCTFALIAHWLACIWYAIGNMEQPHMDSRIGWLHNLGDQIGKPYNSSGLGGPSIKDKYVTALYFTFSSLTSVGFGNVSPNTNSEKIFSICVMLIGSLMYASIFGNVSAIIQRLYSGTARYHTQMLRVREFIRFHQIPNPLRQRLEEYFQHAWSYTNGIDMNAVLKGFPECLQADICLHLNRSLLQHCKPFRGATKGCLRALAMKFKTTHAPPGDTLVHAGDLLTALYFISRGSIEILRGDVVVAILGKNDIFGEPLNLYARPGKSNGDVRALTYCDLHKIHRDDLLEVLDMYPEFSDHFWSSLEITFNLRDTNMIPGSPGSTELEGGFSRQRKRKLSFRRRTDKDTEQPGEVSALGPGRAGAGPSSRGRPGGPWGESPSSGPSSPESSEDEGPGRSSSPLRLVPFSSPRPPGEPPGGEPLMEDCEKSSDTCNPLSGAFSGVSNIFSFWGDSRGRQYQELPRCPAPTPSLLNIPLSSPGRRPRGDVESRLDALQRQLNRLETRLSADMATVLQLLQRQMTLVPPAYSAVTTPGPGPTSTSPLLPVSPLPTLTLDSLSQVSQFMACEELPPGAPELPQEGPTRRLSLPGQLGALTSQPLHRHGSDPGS
#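 U2OS cells transduced with wild-type KCNH2 virus are loaded with FluxOr dye for 45 min, and thallium flux is measured in kinetic reads before and after stimulation buffer. Rate constants are normalized to DMSO controls.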
# KB-3-1 cytotox: kills parental KB-3-1 adenocarcinoma cells; Potency, µM (doses to about 46.1 µM), hits mostly cytotoxic; 400,000 compounds, 1.4% hits; AID 1347075; KB-3-1 viability, CellTiter-Glo ATP luminescence, 72 h; note: potency is the fitted concentration of half-maximal effect; % is set by controls: 0 for no effect and ±100 for the full control effect; nearly all actives have a fitted effect of over 60% in size
#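 Screening of KB-3-1 cells (DMEM, 10% FBS, phenol-red free) ran from lowest to highest compound concentration; after 72 h at 37 °C viability was read luminescently and curves fitted.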
# SW480 rereplic: DNA re-replication induction in SW480 cells; SW480 DNA re-replication, Hoechst DNA content imaging, 48 h; Potency, µM (titrated, usually from 46.1 µM), for inactives: at the highest dose re-replication activation, hits mostly activators; 340,000 compounds, 1.8% hits; AID 624297; note: potency is the fitted concentration of half-maximal effect; % of control where 0% means no effect; nearly all actives have a fitted effect of over 55% in size
#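 First, 250 cells per well were seeded. Next, compound or vehicle (23 nL) was pinned in, plates sat 48 hr at 37 C. Finally Hoechst was added for 40 min before fluorescence scanning.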
# KCNH2 3.1 inh: blocks the human KCNH2 3.1 channel isoform | U2OS KCNH2 3.1, thallium flux FluxOr; active compounds read low | activity change, % (tested at about 1.8 µM) | 340,000 compounds, 0.95% hits | AID 720553;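 active = maximum activity change below -70%; inconclusive = maximum activity change from -70% to -50%; inactive = maximum activity change above -50%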;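 note: thallium influx rate constant from kinetic fluorescence after stimulation buffer; % is set by controls: 0 for no effect and ±100 for the full control effect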
#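 Thallium flux via FluxOr fluorescence (Red40 quencher, 45 min loading) in U2OS cells virally expressing the KCNH2 3.1 isoform (1.77 x 10^8 /mL virus, overnight at 37 C). Rate constants from 2-min kinetic reads post-stimulation, normalised to positive and negative controls.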
# KB-V1 cytotox: kills drug-selected multidrug resistant KB-V1 cells; Potency, µM (series often up to 46.1 µM), hits mostly cytotoxic; KB-V1 MDR cells viability, CellTiter-Glo, 72 h; AID 1347076; 400,000 compounds, 3.4% hits; note: potency is the fitted concentration of half-maximal effect; % is set by controls: 0 for no effect and ±100 for the full control effect; nearly all actives have a fitted effect of over 60% in size
#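 Luminescent ATP read-out (CellTiter-Glo, 10 min) measures survival of drug-selected KB-V1 MDR cells after 72 h, 37 degrees C compound exposure. Medium: phenol-red-free DMEM, 10% FBS. Values from fitted concentration-response curves.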
# MCF10A rerep: inducers of DNA re-replication in MCF 10A breast cells; 350,000 compounds, 2.9% hits; MCF 10A DNA re-replication, Hoechst nuclear intensity, 48 h; Potency, µM (top dose mostly 46.1 µM), for inactives: top-dose activity, positive = re-replication, hits mostly activators; note: potency is the fitted concentration of half-maximal effect; % of control where 0% means no effect; nearly all actives have a fitted effect of over 50% in size
# Numbers without * were called inactive; i = inactive; ? = inconclusive; / = no result given; [ ] = remark or other dose. Unless noted, calls come from the whole dose curve; as a rule, active = well fitted curve in the direction sought with a large enough effect; inconclusive = small, poorly fitted or top-dose-only effect, or another doubt; inactive = no such curve, though single readings can be large; an effect the other way counts as inactive or inconclusive.
SMILES,KCNH2 WT inh,KB-3-1 cytotox,SW480 rereplic,KCNH2 3.1 inh,KB-V1 cytotox,MCF10A rerep
O=C1CN(S(=O)(=O)c2ccccc2)CCN1,2,i,-1%,2,i,1%
COc1ccc(F)cc1-c1cc(NC=O)c2ncc(-c3cc(OC)c(OC)c(OC)c3)n2c1,/,?,/,/,6.5µM*,/
O=C(NCc1ccccc1)C12CN(Cc3ccccc3)CC1C(c1ccc([N+](=O)[O-])cc1)=NO2 (stereo not given),7,i,0%,-77*,i,?
COc1ccc(C(CC(=O)Nc2ccc(C)c(C)c2)N2Cc3ccccc3C2=O)cc1OC (stereo not given),/,i,/,/,?,/
CCOc1ccc(CC(=O)N2CCC3(CC2)NCCc2[nH]cnc23)cc1,-10,i,6%,-4,i,5%
O=C(CCSc1ccccc1)Nc1nc2c(s1)CCCC2,2,i,1%,-13,26µM*,?
COCCn1c(=O)sc2ccccc2c1=O,-4,i,-69%,19,i,?
CCOc1ccc(CN(C)C(=O)CCl)cc1,3,?,16µM*,4,?,?
COc1ccc(CCNC(=O)C2CCN(Cc3nc(-c4ccccc4C)oc3C)CC2)cc1OC,24,?,2%,-21,7.3µM*,22%
CC1CCCN(S(=O)(=O)c2ccc(NC(=O)[C@@H]3CCCN3C(=O)c3cccs3)cc2)C1 (stereo not given in full),-5,i,-9%,16,i,23%
COc1ccc(-c2cc(C(F)(F)F)nc(N3CCCCC3)n2)cc1OC,-3,i,9%,4,?,?
Cc1cnc(-c2nc3ccccc3n2C(C)C(=O)Nc2c(C)cccc2C)cn1 (stereo not given),/,i,/,/,?,/
OCCN(Cc1ccccc1)CC(O)COc1ccc2c(c1)OCO2 (stereo not given),10,i,-5%,-4,i,-10%
COC(=O)[C@]12CCCCC=C1N(Cc1ccc(Cl)cc1Cl)C(=O)[C@H](CC(=O)NCCCN1CCCC1=O)C2,/,i,/,/,?,/
Fc1ccccc1NC(=S)N1CCN(c2ccccn2)CC1,1,i,10%,9,21µM*,?
CC(NC(=O)CSc1n[nH]c(-c2ccccc2Cl)n1)c1nc2ccccc2[nH]1 (stereo not given),/,i,/,/,i,/
COc1ccc(-c2nn(-c3ccccc3)cc2/C=C/C(=O)N2CCN(c3ccccn3)CC2)cc1,2,i,4%,-20,15µM*,12%
COC(=O)[C@@]1(Cc2ccc(F)cc2)[C@H]2c3cc(C(=O)N4CCCC4)n(Cc4ccc(S(C)(=O)=O)cc4)c3C[C@H]2CN1C(=O)c1ccccc1,/,i,/,/,?,/
CCc1nc2sc3ccccc3c(=O)c2c(=O)n1CCOC,-5,i,0%,12,i,-20%
CCN1CCN(CCC(=O)Nc2ccc(Br)c(C)c2)CC1,19,i,?,-9,i,?
O=C(CCNS(=O)(=O)c1ccc(OC(F)(F)F)cc1)N1CCN(C/C=C/c2ccccc2)CC1,-17,?,2%,?,6.5µM*,?
COc1ccc(CCNc2nc(C)nc3c2oc2ccccc23)cc1OC,10,?,7%,0,16µM*,?
C=CCn1c(SCC(=O)NCc2ccccc2)nnc1C1CCCCC1,1,i,0%,13,?,29%
COc1ccc(-c2cc(=O)oc3cc(OCC(=O)NCC(O)c4ccccc4)ccc23)cc1 (stereo not given),-1,i,-18%,9,i,-30%
CCC1(C)CC(CCNS(=O)(=O)c2ccc(C)cc2)(c2ccc(C)cc2)CCO1 (stereo not given),-3,?,4%,-9,?,?
SMILES,KCNH2 WT inh,KB-3-1 cytotox,SW480 rereplic,KCNH2 3.1 inh,KB-V1 cytotox,MCF10A rerep
O=C(N/N=C/c1ccc([N+](=O)[O-])cc1)c1ccc(COc2ccccc2-c2ccccc2)cc1,-10,?,-9%,-48,16µM*,-15%
N#CCCN(C(=O)COC(=O)c1ccc2c(=O)n3c(nc2c1)CCC3)c1ccc(F)cc1,-3,i,1%,-8,i,-3%
Cc1ccc(NC(=O)Cn2sc3nc(C)cc(C)c3c2=O)c(Cl)c1,7,i,?,76,i,4.6µM*
COc1ccc(C(=O)NC(C)c2ccc(-n3ccnc3)cc2)c(OC)c1 (stereo not given),-1,i,-7%,10,i,-14%
Cc1ccc2[nH]c(=O)c(CN(Cc3cccs3)C(=S)NCc3ccco3)cc2c1,1,i,9%,2,18µM*,13%
N=C(N)SCc1cn(-c2ccccc2)nc1-c1ccc(Br)cc1,28,?,18%,-25,18µM*,?
COc1ccc(/C=N\NC(=O)c2ccccc2Br)cc1COc1ccc(F)cc1,-11,/,?,-25,/,?
CC(C)(C)OC(=O)CNC(=O)c1[nH]cnc1C(=O)NCCCCCNC(=O)OC(C)(C)C,2,i,-26%,15,i,2%
O=C1c2cccc3c(N4CCCCC4)ccc(c23)C(=O)N1c1ccccn1,-1,i,-1%,2,i,-1%
OC(COc1ccc(Cl)cc1)CN1C2=NCCCN2c2ccccc21 (stereo not given),-146*,?,?,-97*,?,-16%
O=C(c1ccccc1)c1cc([N+](=O)[O-])ccc1N1CCOCC1,-1,1.2µM*,?,3,1.2µM*,?
COc1ccc(/C=N/NC(=O)CCn2cnc(-c3ccccc3)c2-c2ccccc2)cc1OC,21,6.5µM*,21µM*,5,?,8.2µM*
COc1ccc(-c2c(-c3cc(OC)cc(OC)c3)n(C)c3ccc(-c4ccc(S(N)(=O)=O)cc4)cc23)cc1,15,i,2%,-89*,?,?
COc1cc(C(=O)NC(=S)Nc2ccc(NC(=O)c3ccco3)cc2)cc(OC)c1OC,1,?,5%,-83*,?,22%
Cc1cc(C)c(Cc2c(C)nc3c(C(=O)NCc4ccco4)cnn3c2C)c(C)c1,-5,21µM*,-3%,-2,2.9µM*,?
CC(C)[Si]1(C(C)C)OCC2OC(n3cnc4c(N)ncnc43)C(N)C2O[Si](C(C)C)(C(C)C)O1 (stereo not given),-2,i,?,-10,i,13µM*
COc1ccc(S(=O)(=O)N2CCOCC2)cc1NC(=O)c1sccc1C,-8,i,0%,-21,i,0%
Cc1cc(C(=O)C(C(c2ccccc2)N2CCOCC2)N2CCOCC2)ccc1Cl (stereo not given),-3,i,?,9,i,3%
O=C(Cn1ccc(C(F)(F)F)n1)N/N=C/c1ccc(N2CCOCC2)cc1,2,i,6%,-6,i,11%
